The text below walks through data of PubChem BioAssay (NCATS).

Assay [1] addresses Lysosomal acid glucosylceramidase (Homo sapiens) (UniProt P04062). Briefly: Glucocerebrosidase-p2 (AID 348; in the data active = potency below about 10 µM; also: potency is read from the fitted curve at half-maximal effect). As to conditions: purified GBA, blue fluorogenic substrate, 40 min. Put shortly: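 Compounds titrated from 0.6 nM upwards against 0.2 nM enzyme in pH 5.9 citric acid/KH2PO4, taurocholate, tween-20; blue fluorogenic substrate 80 uM, 40 min room temperature, stopped and read Ex 365/Em 440 for AC50.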

Assay [2] is described as follows: AP1 Signaling Pathway (AID 357). Also: % is scaled to controls: 0 for no effect and ±100 for the full control effect. As to conditions: ME-180 AP-1-bla reporter, EGF-induced, beta-lactamase ratio, 5 h; at 7.69 µM (top of the series) unless noted. Put shortly: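 Cells are seeded overnight, exposed to compound titrations and an EC50 level of EGF for 5 hours at 37 °C, then loaded with CCF4 dye for 2.5 hours. Beta-lactamase activity under the AP-1 element is read as a blue/green ratio.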

The nature of assay [3]: Stat Signaling Pathway (AID 446).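 Also: ME-180 cervical cancer cells given 40 pM IL-6 alongside compound; SIE-controlled beta-lactamase reporter measured as 460/530 nm FRET emission ratio; % is scaled to controls: 0 for no effect and ±100 for the full control effect.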 The following applies: ME-180 SIE beta-lactamase reporter, IL-6 stimulated, 5 h; at 7.69 µM (top of the series) unless noted. Summed up:
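Screening format detects activators and inhibitors alike: ME-180 SIE-bla cells stimulated at 40 pM IL-6 for 5 hrs with compound, then dual-emission beta-lactamase read at 405 nm excitation.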

The target of assay [4] is Glucocorticoid receptor (Homo sapiens) (UniProt P04150). Put plainly: GR-EFC Redistribution (AID 451; calls by dose curve; also: potency is read from the fitted curve at half-maximal effect). The following applies: CHO-K1 GR-EFC translocation, beta-gal luminescence, 2 h. Summed up: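 CHO-K1 cells stably expressing nuclear-localized β-gal enzyme acceptor and GR fused C-terminally to the enzyme donor fragment; ligand-driven nuclear translocation restores β-gal by complementation. Compounds titrated up to 46 uM final, 2 h at 37 °C; luminescence read.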
Sequence of Glucocorticoid receptor (Homo sapiens) (P04150 whole entry, looked up, the tested form may be a part): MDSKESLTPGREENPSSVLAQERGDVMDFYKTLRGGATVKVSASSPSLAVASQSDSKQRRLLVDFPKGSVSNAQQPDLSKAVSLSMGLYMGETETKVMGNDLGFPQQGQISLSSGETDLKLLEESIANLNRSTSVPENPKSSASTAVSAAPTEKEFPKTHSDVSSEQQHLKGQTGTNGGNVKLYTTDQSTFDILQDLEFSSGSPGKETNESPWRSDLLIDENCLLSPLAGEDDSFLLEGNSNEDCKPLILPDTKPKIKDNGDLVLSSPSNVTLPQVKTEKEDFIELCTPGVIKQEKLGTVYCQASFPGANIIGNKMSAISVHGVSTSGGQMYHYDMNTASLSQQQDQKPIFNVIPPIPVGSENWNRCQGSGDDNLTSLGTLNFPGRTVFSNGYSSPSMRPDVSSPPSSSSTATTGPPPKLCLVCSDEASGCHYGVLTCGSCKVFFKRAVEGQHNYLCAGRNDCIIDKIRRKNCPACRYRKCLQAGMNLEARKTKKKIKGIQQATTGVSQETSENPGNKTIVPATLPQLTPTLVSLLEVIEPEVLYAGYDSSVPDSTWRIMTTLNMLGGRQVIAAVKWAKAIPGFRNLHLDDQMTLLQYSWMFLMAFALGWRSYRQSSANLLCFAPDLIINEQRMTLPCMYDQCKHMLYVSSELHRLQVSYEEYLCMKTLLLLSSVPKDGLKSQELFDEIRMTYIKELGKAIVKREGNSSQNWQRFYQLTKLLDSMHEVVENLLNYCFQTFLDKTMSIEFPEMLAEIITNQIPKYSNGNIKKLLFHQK

In assay [5] the target is Mitogen-activated protein kinase 10 (Mus musculus) (UniProt Q61831). Put plainly: JNK3 AlphaScreen Assay (AID 530).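 Also: kinase came from lysate of stimulated human HepG2 cells; % is scaled to controls: 0 for no effect and ±100 for the full control effect.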 The following applies: JNK3 lysate, c-Jun phosphorylation; series mostly up to 57.1 µM. Summed up: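 JNK3 came from HepG2 lysates pre-activated with IL-1beta and TNF-alpha and phosphorylated biotinylated GST-cJun (1-79) at 10 uM ATP, pH 7.6, room temperature. Compounds were titrated. AlphaScreen signal used anti-phospho-cJun (Ser73) antibody.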

Assay [6] addresses 3',5'-cyclic-AMP phosphodiesterase 4B (Homo sapiens) (UniProt Q07343). Put plainly: qHTS Assay for Inhibitors of PDE-IV (AID 607; active = well fitted activation curve with a large enough effect in the main read-out, with a control signal flat, not every such curve was filed as active; also: % of control where 0% means no effect). As to conditions: HEK293 ACTOne CNG channel cells, membrane potential fluorescence; series mostly up to 22.9 µM. Summed up: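 The readout is membrane depolarisation from a cAMP-sensing CNG channel, detected with a potential dye at ex 535/em 590. Cells were HEK293-derived (endogenous PDE-IV) at 1000 cells/well, titrated up to 22.9 uM final.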
For orientation: In qHTS, concentration-response curves come from the screen itself.

The nature of assay [7]: qHTS Assay for Lipid Storage Modulators (AID 1519; calls by dose curve). As to conditions: Drosophila S3 cells, BODIPY lipid droplet/cell ratio, laser cytometry, cells loaded with oleic acid; for activity change, negative = inhibition: at 57.5 µM (top of the series). Summed up: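 Cells seeded at 5,000 per well were treated with compounds over a concentration series and loaded with oleic acid (400 uM, as added). Lipid droplet fluorescence (488 nm excitation, 500-530 nm channel) was read by laser-scanning cytometry and normalized to 20 uM Triacsin C.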

Assay [8] is described as follows: Primary qHTS for small molecule stabilizers of the endoplasmic reticulum resident proteome: Secreted ER Calcium Modulated Protein (SERCaMP) assay (AID 1508630; active = well fitted inhibition curve with a large enough effect; also: % is scaled to controls: 0 for no effect and ±100 for the full control effect). The following applies: SH-SY5Y GLuc-SERCaMP (Gaussia luciferase released on ER calcium loss) secretion, thapsigargin, luminescence; series mostly up to 38.4 µM. Put shortly:
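GLuc-SERCaMP-expressing SH-SY5Y cells, pretreated 16 h with compound, are challenged with thapsigargin to empty ER calcium stores; after 4 h, coelenterazine is added directly to the medium and luminescence is imaged.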

The nature of assay [9]: NFAT Signaling Pathway (AID 444). The following applies: Jurkat NFAT-bla M1, carbachol, beta-lactamase ratio, 5 h; at 7.69 µM (top of the series) unless noted. Put shortly: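 Jurkat cells carrying an NFAT-driven β-lactamase reporter and co-transfected muscarinic M1 receptor were treated with compound plus carbachol (1 uM final, an EC50 level) for 5 h at 37 °C. CCF4 loading followed for 1 h at RT; 460/530 nm ratio gave %activity.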

Where [10] appears, read: measured here: cell count channel max response.
Where [11] appears, read: measured here: lipid channel max response.

The structures appear in SMILES notation. Inconclusive results are not listed. Activity calls are given as the source filed them. Unless noted, calls follow the shape of the dose curve; as a rule, active = well fitted curve in either direction with a large enough effect (not every such curve was filed as active); inconclusive = small, poorly fitted or top-dose-only effect, or another doubt; inactive = flat fitted curve, though single readings scatter. Bounds are passed on as bounds.

Sequence of 3',5'-cyclic-AMP phosphodiesterase 4B (Homo sapiens) (Q07343 whole entry, looked up): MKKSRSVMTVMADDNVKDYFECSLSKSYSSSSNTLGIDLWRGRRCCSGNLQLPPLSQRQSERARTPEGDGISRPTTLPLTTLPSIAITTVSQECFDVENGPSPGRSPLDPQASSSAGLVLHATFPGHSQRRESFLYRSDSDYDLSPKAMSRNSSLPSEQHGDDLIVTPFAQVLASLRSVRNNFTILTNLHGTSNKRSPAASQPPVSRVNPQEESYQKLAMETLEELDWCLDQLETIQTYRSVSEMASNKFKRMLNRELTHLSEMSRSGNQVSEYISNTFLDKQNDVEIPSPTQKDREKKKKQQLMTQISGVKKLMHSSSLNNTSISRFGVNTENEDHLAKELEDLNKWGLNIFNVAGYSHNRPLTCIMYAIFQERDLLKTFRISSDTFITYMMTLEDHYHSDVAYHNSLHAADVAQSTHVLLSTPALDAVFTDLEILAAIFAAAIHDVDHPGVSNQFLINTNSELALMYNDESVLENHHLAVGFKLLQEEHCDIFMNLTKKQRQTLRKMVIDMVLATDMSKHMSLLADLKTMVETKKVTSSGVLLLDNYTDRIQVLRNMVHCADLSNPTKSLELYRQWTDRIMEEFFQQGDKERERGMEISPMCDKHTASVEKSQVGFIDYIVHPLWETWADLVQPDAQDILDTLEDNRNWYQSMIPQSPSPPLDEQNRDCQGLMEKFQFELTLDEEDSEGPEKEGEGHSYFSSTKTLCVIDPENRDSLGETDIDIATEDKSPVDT
Sequence of Lysosomal acid glucosylceramidase (Homo sapiens) (P04062 whole entry, looked up): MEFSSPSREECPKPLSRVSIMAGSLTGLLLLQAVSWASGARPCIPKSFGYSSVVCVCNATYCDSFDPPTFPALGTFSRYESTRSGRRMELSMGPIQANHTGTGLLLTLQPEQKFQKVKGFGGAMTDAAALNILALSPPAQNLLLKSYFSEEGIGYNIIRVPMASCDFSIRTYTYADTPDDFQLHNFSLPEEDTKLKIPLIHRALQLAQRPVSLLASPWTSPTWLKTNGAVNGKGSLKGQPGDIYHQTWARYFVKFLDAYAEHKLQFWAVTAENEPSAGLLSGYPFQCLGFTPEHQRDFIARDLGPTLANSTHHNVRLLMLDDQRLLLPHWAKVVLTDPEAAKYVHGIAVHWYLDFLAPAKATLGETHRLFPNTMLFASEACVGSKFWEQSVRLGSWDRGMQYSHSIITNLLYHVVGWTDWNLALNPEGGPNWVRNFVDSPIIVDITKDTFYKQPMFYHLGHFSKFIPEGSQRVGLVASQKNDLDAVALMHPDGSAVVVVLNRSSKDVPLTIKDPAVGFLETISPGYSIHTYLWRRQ

On to `O=C(c1cnccn1)N1CCC2(CC1)CN(c1ncccn1)C2`, for which the results for the Potency in assay [1] and in assay [4] were > 11.4 µM (inactive) and > 46 µM (inactive), respectively. The activity change, negative = inhibition is -12.2% (inactive) in [2] and 6.01% (inactive) in assay [7]. Also, the activity, negative = inhibition in [3] is 21.6% (inactive). The Potency result in assay [5] and in assay [6] was “inactive” throughout. Also, the max response in assay [7] (setting [10]) turned out to be 6.2%; in [7] (setting [11]), 15.3%. In addition, the result in [8] was inactive.

On to `COCC(=O)N1CCC2(CCCN(Cc3ccc(C#N)cc3)C2)CC1`, for which the Potency is > 11.4 µM (inactive) in [1] and > 46 µM (inactive) in assay [4]. Besides, the activity change, negative = inhibition was 12.6% (inactive) in assay [2] and 4.66% (inactive) in assay [7]. Besides, the activity, negative = inhibition in [3] is 1.68% (inactive). The Potency result in assay [5] and in assay [6] was “inactive” each time. The max response in [7] (setting [10]) was -1.66%; in [7] (setting [11]) it was 3.44%. In assay [8], the result was inactive.

`O=C(c1cccc(F)c1)N1CCC2(CCCN(c3ccncc3)C2)CC1`: the Potency was > 11.4 µM (inactive) in assay [1] and > 46 µM (inactive) in [4]. Moreover, the activity change, negative = inhibition in [2] is 8.58% (inactive); in [7], 3.69% (inactive). Moreover, in [3], the activity, negative = inhibition was -8.19% (inactive). The Potency entry in [5] and in [6] was “inactive” each time. For the same compound, the max response amounted to 9.25% in [7] (setting [10]) and 16.5% in [7] (setting [11]). Besides, in assay [8], the result was inactive.

Regarding `CC(=O)N1CCC[C@@]2(CCN(Cc3ccc(C#N)cc3)C2)C1`, the Potency was > 11.4 µM (inactive) in assay [1] and > 46 µM (inactive) in assay [4]. The activity change, negative = inhibition in assay [2] is -11.7% (inactive); in assay [9], 2.49% (inactive); in [7], 2.62% (inactive). For the same compound, the Potency entry in assay [5] and in assay [6] was “inactive” throughout. The max response in assay [7] (setting [10]) is 7.32%; in [7] (setting [11]), 8.41%. Besides, the outcome in assay [8] was inactive.

In the case of `O=C(c1cc(C(F)(F)F)cc(C(F)(F)F)c1)N1CCC2(CCCN(Cc3ccccc3)C2)CC1`, the Potency is > 11.4 µM (inactive) in [1] and > 46 µM (inactive) in [4]. In addition, the activity change, negative = inhibition in assay [2] was 15.8% (inactive); in assay [7] it was -0.673% (inactive). Also, the activity, negative = inhibition in assay [3] is -0.518% (inactive). Besides, the Potency result in [5] and in assay [6] was “inactive” each time. The max response in assay [7] (setting [10]) was 4.9%; in assay [7] (setting [11]), 5.21%. The outcome in assay [8] was inactive.

`COc1ccccc1CN1CCCC2(CCN(C(=O)c3cccc(F)c3)CC2)C1`: the Potency in assay [1] was > 11.4 µM (inactive); in assay [4], > 46 µM (inactive). Further, the activity change, negative = inhibition in [2] was -7.36% (inactive); in assay [7], 0.576% (inactive). For the same compound, the activity, negative = inhibition in assay [3] is 1.24% (inactive). In addition, the Potency entry in assay [5] and in assay [6] was “inactive” in each case. For the same compound, the max response in [7] (setting [10]) was 3.85%; in assay [7] (setting [11]) it was 7.25%. Moreover, the outcome in assay [8] was inactive.

For `CC(C)CN1CCC2(CC1)CCN(C(=O)c1ccco1)CC2`, the figures for the Potency in assay [1] and in assay [4] were > 11.4 µM (inactive) and > 46 µM (inactive), respectively. The activity change, negative = inhibition in assay [2] was 10.1% (inactive); in assay [7] it was -0.991% (inactive). In addition, in assay [3], the activity, negative = inhibition is -2.71% (inactive). Besides, the Potency result in assay [5] and in assay [6] was “inactive” throughout. Moreover, the max response was -0.576% in [7] (setting [10]) and 1.45% in assay [7] (setting [11]). Besides, the outcome in assay [8] was inactive.

Regarding `N#Cc1ccc(CN2CC3(CCN(C(=O)c4ccco4)CC3)C2)cc1`, the Potency in assay [1] was > 11.4 µM (inactive); in [4] it was > 46 µM (inactive). In addition, the values for the activity change, negative = inhibition in assay [2] and in assay [7] were -7.09% (inactive) and 4.77% (inactive), respectively. Also, in assay [3], the activity, negative = inhibition is 4.26% (inactive). Moreover, the Potency result in assay [5] and in [6] was “inactive” each time. The max response is 18.6% in assay [7] (setting [10]) and 23.7% in assay [7] (setting [11]). Also, in assay [8], the result was inactive.

Turning to `N#Cc1ccc(CN2CCC3(CC2)CCN(C(=O)c2ccco2)CC3)cc1`, the figures for the Potency in assay [1] and in assay [4] were > 11.4 µM (inactive) and > 46 µM (inactive), respectively. Further, the activity change, negative = inhibition in assay [2] is -11.2% (inactive); in assay [7], 1.05% (inactive). The activity, negative = inhibition in [3] is -4.42% (inactive). In addition, the Potency result in assay [5] and in assay [6] was “inactive” in each case. For the same compound, the max response was determined as 20.4% in [7] (setting [10]) and 24% in assay [7] (setting [11]). Moreover, the outcome in [8] was inactive.
